Test results from PubChem BioAssay (NCATS).
Records with an inconclusive call do not appear. Active and inactive are the calls of the source. Unless noted, the call rests on the fitted dose curve; in most records, active means well fitted curve in the direction sought with a large enough effect; inconclusive means small, poorly fitted or top-dose-only effect, or another doubt; inactive means no such curve, though single readings can be large; an effect the other way counts as inactive or inconclusive.

What was measured:
[1] = tested on: Zika virus NS2B-NS3 protease; assay: Primary screen GU AMC qHTS for Zika virus inhibitors (AID 1347154);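 further: 0% = no-inhibitor control and -100% = no-enzyme control; nearly all actives have a fitted effect of over 70% in size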
Procedure, shortened: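 Unlinked Zika NS2B hydrophilic domain–NS3 protease complex at 25 nM in 10 mM Tris-HCl pH 8.0, 0.01% Tween 20, with an AMC peptide substrate. Fluorescence change (340/450 nm) over 15 min at room temperature, normalized to controls, fitted to 4-parameter Hill.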

[2] = target: Estrogen receptor (Homo sapiens) (UniProt P03372); assay: qHTS assay for small molecule antagonists of estrogen receptor alpha signaling (AID 588513; active means well fitted curve in the direction sought with a large enough effect in the signal ratio, with a control signal flat, not every such curve was filed as active; the % refers to the signal ratio; further: on the % scale 0 is the no-effect control and ±100 the full control effect)
Sequence of Estrogen receptor (Homo sapiens) (P03372 whole entry, looked up): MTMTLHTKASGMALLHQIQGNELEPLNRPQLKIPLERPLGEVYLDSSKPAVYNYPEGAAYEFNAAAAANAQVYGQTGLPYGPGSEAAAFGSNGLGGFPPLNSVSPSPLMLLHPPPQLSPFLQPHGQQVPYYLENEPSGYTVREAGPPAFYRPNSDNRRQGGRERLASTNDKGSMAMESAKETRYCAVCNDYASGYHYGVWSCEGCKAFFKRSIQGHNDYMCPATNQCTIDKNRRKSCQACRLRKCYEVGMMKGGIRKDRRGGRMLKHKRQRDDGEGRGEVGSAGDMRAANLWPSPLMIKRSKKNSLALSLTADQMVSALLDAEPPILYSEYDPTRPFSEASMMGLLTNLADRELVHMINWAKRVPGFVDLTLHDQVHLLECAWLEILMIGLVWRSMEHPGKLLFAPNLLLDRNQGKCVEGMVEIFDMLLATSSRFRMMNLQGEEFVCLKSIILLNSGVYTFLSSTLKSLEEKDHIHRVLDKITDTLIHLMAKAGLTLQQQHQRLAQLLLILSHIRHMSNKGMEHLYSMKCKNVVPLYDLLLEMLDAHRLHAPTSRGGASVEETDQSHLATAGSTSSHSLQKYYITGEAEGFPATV
Procedure, shortened: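 Antagonist-mode qHTS in ER-alpha-UAS-bla HEK 293 cells: compound titration, 0.5nM estradiol for 18 h, CCF4 fluorescence, Hill-derived IC50.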

[3] = target: Estrogen receptor (Homo sapiens) (UniProt P03372); assay: qHTS assay for small molecule agonists of estrogen receptor alpha signaling (AID 588514; calls by dose curve;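 further: 0% = vehicle only and 100% = reference agonist; nearly all actives have a fitted effect of over 70% in size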)
Procedure, shortened: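 ER-alpha-UAS-bla GripTite HEK293 cells, 5000/well in 2% charcoal/dextran-stripped FBS medium, treated with compound titrations 18 h at 37 C. CCF4 beta-lactamase read by fluorescence after 2 h RT; normalised to 20 nM 17-beta-estradiol (100%) and DMSO (0%), Hill fit for EC50 and efficacy.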

[4] = target: Peroxisome proliferator-activated receptor gamma (Homo sapiens) (UniProt P37231); assay: qHTS assay for small molecule agonists of peroxisome proliferator-activated receptor gamma signaling (AID 588536; active means well fitted curve in the direction sought with a large enough effect in the signal ratio, with a control signal flat, not every such curve was filed as active; the % refers to the signal ratio;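 further: 0% = DMSO basal wells and 100% = rosiglitazone at 2 µM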)
Sequence of Peroxisome proliferator-activated receptor gamma (Homo sapiens) (P37231 whole entry, looked up): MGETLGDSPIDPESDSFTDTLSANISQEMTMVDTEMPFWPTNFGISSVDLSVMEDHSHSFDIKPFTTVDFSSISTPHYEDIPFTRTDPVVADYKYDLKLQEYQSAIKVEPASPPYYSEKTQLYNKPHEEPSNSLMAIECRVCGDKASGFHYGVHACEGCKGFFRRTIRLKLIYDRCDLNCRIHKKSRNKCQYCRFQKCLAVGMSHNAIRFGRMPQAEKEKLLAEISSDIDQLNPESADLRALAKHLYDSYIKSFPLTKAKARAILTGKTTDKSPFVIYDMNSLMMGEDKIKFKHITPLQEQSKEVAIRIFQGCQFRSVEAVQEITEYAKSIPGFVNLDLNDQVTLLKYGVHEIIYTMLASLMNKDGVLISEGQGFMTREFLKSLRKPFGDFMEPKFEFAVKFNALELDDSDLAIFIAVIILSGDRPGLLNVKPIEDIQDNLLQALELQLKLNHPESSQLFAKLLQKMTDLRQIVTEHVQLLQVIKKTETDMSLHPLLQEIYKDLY
Procedure, shortened: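 HEK293 UAS-bla reporter line, 1% charcoal/dextran FBS; titration, 16 h, 37 C; CCF4 loading 2 h RT; fluorescence 460/530 nm. Normalized to rosiglitazone 2 uM = 100%, DMSO = 0%.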

[5] = target: Peroxisome proliferator-activated receptor gamma (Homo sapiens) (UniProt P37231); assay: qHTS assay for small molecule antagonists of peroxisome proliferator-activated receptor gamma signaling (AID 588537; active means well fitted inhibition curve with a large enough effect in the signal ratio, with a control signal flat, not every such curve was filed as active; the % refers to the signal ratio;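 further: reporter cells co-stimulated with 50 nM rosiglitazone agonist during compound treatment; % of control where 0% means no effect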)
Procedure, shortened: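 PPARγ-UAS-bla HEK293 cells (3000/well) in 1% charcoal/dextran-stripped FBS are treated with compound, then stimulated with 50 nM rosiglitazone for 16 h at 37 °C. Read-out is CCF4 β-lactamase fluorescence after 2 h at RT. IC50 comes from Hill fits normalised to rosiglitazone and DMSO.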

[6] = target: Vitamin D3 receptor (Homo sapiens) (UniProt P11473); assay: qHTS assay for small molecule antagonists of vitamin D receptor signaling (AID 588541; calls by dose curve;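 further: receptor activated by calcitriol during compound treatment; series mostly up to about 77 µM; on the % scale 0 is the no-effect control and ±100 the full control effect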)
Sequence of Vitamin D3 receptor (Homo sapiens) (P11473 whole entry, looked up): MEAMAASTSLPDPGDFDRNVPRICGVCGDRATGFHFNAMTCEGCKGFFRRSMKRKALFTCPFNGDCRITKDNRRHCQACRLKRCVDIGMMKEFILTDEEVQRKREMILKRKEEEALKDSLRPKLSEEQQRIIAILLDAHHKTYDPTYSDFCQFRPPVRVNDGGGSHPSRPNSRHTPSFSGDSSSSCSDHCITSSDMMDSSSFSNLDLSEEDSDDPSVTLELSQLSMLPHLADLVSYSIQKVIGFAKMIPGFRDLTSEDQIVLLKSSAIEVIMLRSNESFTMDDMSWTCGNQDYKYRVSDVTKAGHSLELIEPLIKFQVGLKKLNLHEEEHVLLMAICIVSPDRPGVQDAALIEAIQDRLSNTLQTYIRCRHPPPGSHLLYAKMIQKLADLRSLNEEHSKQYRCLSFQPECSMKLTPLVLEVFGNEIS
Procedure, shortened: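 VDR-UAS-bla HEK293T cells in 2% charcoal-stripped FBS were stimulated with 1-alpha,25-dihydroxyvitamin D3 (3 nM final) plus compound for 16 h at 37 C. The beta-lactamase CCF4 readout was normalized to 50 nM agonist and DMSO, and Hill fits gave IC50.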

[7] = target: Vitamin D3 receptor (Homo sapiens) (UniProt P11473); assay: qHTS assay for small molecule agonists of vitamin D receptor signaling (AID 588543; calls by dose curve;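 further: 0% = DMSO basal and 100% = reference agonist control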)
Procedure, shortened: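 Measured: β-lactamase reporter activity (CCF4, 405 nm excitation, 460/530 nm emission) in HEK293T VDR-UAS-bla cells after 16 h compound exposure at 37 °C. Normalization against 50 nM 1α,25-dihydroxyvitamin D3 and DMSO; Hill-fit EC50.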

[8] = qHTS assay for small molecule agonists of retinoid X receptor alpha signaling (AID 588544; calls by dose curve;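 on activation: 0% = DMSO basal wells and 100% = reference agonist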); conditions: HEK293T RXRa-UAS-bla, beta-lactamase reporter, 18 h; 530 nm emission
[9] = target: Retinoic acid receptor RXR-alpha (Homo sapiens) (UniProt P19793); assay: as above
Sequence of Retinoic acid receptor RXR-alpha (Homo sapiens) (P19793 whole entry, looked up): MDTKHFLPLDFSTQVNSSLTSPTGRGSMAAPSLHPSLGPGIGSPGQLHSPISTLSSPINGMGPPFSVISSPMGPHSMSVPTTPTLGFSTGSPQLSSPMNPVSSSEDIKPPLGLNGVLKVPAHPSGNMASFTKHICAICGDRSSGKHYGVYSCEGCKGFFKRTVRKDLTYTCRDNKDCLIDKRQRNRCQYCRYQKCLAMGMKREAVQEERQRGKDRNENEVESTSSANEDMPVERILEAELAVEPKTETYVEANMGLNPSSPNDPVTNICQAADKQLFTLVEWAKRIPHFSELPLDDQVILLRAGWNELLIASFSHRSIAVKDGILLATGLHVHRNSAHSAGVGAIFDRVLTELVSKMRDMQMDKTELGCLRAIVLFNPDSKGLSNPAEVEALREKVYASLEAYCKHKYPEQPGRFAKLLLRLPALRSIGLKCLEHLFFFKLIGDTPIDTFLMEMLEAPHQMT

[10] = target: Thyroid hormone receptor beta (Homo sapiens) (UniProt P10828); assay: qHTS assay for small molecule agonists of thyroid hormone receptor beta signaling (AID 588545; calls by dose curve)
Sequence of Thyroid hormone receptor beta (Homo sapiens) (P10828 whole entry, looked up): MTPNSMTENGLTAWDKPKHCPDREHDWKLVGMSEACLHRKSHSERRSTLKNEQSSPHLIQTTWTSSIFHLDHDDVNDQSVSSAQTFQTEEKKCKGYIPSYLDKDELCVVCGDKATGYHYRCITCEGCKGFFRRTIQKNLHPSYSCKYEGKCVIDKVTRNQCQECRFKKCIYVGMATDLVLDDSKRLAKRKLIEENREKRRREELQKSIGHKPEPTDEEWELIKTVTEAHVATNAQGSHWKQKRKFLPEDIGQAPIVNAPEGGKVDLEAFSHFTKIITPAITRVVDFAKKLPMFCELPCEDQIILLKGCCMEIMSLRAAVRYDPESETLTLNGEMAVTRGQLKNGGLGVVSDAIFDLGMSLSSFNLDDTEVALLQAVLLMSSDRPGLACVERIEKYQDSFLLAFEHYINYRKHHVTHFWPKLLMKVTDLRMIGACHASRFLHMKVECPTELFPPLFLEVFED
Procedure, shortened: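 Cells (2500/well) were seeded, incubated 4 hrs at 37 C, dosed with a compound series, incubated 18 hrs, loaded with CCF4 dye for 2 hrs at RT, then read for fluorescence. Data were scaled between DMSO (0%) and 10 nM T3 (100%).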

[11] = qHTS assay for small molecule antagonists of retinoid X receptor alpha signaling (AID 588546; active means well fitted inhibition curve with a large enough effect in the signal ratio, with a control signal flat, not every such curve was filed as active; the % refers to the signal ratio;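 further: cells stimulated with 9-cis-retinoic acid as agonist; on the % scale 0 is the no-effect control and ±100 the full control effect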); conditions: HEK293T RXRa-UAS-bla, beta-lactamase ratio, antagonist mode; measured here: W530 green channel, cytotoxicity proxy
Procedure, shortened: (§1)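 Beta-lactamase reporter inhibition, read as CCF4 fluorescence ratio (ex 405, em 460/530 nm) after 2 h at RT. HEK293T UAS-bla cells, 2500/well, were stimulated with 9-cis-RA at 500 or 100 nM final alongside test compound for 18 h at 37 C.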

[12] = target: Retinoic acid receptor RXR-alpha (Homo sapiens) (UniProt P19793); assay: as above; conditions: HEK293T RXRa-UAS-bla, beta-lactamase ratio, antagonist mode
Procedure, shortened: as §1

[13] = qHTS assay for small molecule agonists of the antioxidant response element (ARE) signaling pathway (AID 651741; active means well fitted activation curve with a large enough effect in the signal ratio; the % refers to the signal ratio; further: % of control where 0% means no effect)
Procedure, shortened: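 CellSensor ARE-bla HepG2 cells (2,000/well) carrying ARE-driven beta-lactamase, exposed 16 h at 37 C. LiveBLAzer B/G FRET substrate added for 2 h at room temperature; fluorescence intensity read.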

[14] = qHTS assay for small molecule activators of the p53 signaling pathway (AID 651743; active means well fitted activation curve with a large enough effect in the signal ratio, not every such curve was filed as active; the % refers to the signal ratio; further: series mostly up to about 92 µM; % of control where 0% means no effect); conditions: HCT-116 p53RE-bla, beta-lactamase FRET ratio, 16 h; activation: stronger effect = higher value
Procedure, shortened: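 p53RE-bla HCT-116 cells carrying a beta-lactamase reporter under p53 response elements were exposed to compounds for 16 hours at 37 C. Reporter activity read as fluorescence after 2 hours at room temperature with LiveBLAzer B/G FRET substrate.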

[15] = qHTS assay for small molecule activators of the nuclear factor-kappa B (NF-kB) signaling pathway (AID 651749; active means well fitted activation curve with a large enough effect in the signal ratio; the % refers to the signal ratio; further: series mostly up to about 77 µM; % of control where 0% means no effect); conditions: NF-kB-bla ME-180 cells, beta-lactamase FRET ratio, 16 h; activation: stronger effect = higher value
Procedure, shortened: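 NF-kB-bla ME-180 cells carrying a beta-lactamase reporter under an NF-kB response element, 2,000 cells/well, exposed to compound for 16 hr at 37C; FRET-based beta-lactamase fluorescence read-out of pathway activation.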

[16] = qHTS assay for environmental chemicals that activate the Aryl hydrocarbon Receptor (AhR) signaling pathway (AID 651777); conditions: 1A2-DRE human hepatoma cells, luciferase, 24 h; activation: stronger effect = higher value; further: % of control where 0% means no effect; nearly all actives have a fitted effect of over 15% in size
Procedure, shortened: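 Concentration–response screening used 1,200 1A2-DRE cells per well, 24 hr compound exposure (37 C, 5% CO2), and One-Glo luminescence as the AhR-driven CYP1A2 reporter signal.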

[17] = target: Peroxisome proliferator-activated receptor alpha (Homo sapiens) (UniProt Q07869); assay: qHTS assay for small molecule agonists of the peroxisome proliferator-activated receptor alpha (PPARalpha) signaling pathway (AID 651778); conditions: PathHunter PPARalpha complementation, chemiluminescence, 6 h; stronger effect = higher value; further: % of control where 0% means no effect
Sequence of Peroxisome proliferator-activated receptor alpha (Homo sapiens) (Q07869 whole entry, looked up, the tested form may be a part): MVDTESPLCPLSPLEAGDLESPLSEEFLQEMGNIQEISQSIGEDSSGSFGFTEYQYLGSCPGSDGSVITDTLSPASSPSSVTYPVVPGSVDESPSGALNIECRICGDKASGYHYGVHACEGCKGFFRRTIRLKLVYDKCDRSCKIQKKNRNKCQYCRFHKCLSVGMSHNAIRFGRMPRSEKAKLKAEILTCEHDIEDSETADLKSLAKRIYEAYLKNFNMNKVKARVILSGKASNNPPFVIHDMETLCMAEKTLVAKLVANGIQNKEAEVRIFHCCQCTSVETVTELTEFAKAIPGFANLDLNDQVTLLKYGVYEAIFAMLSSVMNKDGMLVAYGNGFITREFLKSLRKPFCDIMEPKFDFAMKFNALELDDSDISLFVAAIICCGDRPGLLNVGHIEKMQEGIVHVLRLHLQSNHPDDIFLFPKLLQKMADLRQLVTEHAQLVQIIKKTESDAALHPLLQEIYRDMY
Procedure, shortened: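 Enzyme-fragment complementation assay in which ligand-bound PPARalpha translocates and forms an active enzyme that generates chemiluminescence. Cells were plated overnight, exposed to compound for 6 hr at 37 C, and then given detection reagent for 60 min at room temperature.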

[18] = qHTS assay for small molecule agonists of the antioxidant response element (ARE) signaling pathway measured by Nrf2-dependant transcriptional activity - cell viability counter screen (AID 720653; active means well fitted curve in the direction sought with a large enough effect in the repeat runs; an effect the other way counts as inactive or inconclusive; further: on the % scale 0 is the no-effect control and ±100 the full control effect); conditions: ARE-bla HepG2 viability, CellTiter-Glo ATP luminescence, 16 h; max response: stronger effect = lower value
Procedure, shortened: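 ARE-bla HepG2 cells treated with compounds for 16 h at 37C; this counter screen measures viability as intracellular ATP by CellTiter-Glo luminescence after 30 min at room temperature.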

[19] = qHTS assay for cell viability of HEK293 cells (AID 743288); conditions: ATP luminescence (CellTiter-Glo), 18 h; max response: stronger effect = lower value; further: on the % scale 0 is the no-effect control and ±100 the full control effect; nearly all actives have a fitted effect of over 50% in size
Procedure, shortened: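 Luminescent ATP quantitation served as the viability read-out. Cells (parental HEK293, 2,000/well) received compounds after at least 5 h at 37 C and were exposed for 18 h before a 30 min room-temperature reagent step.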

[20] = qHTS assay for cell viability of the p53RE-bla HCT-116 cell line (AID 743292); further: on the % scale 0 is the no-effect control and ±100 the full control effect; nearly all actives have a fitted effect of over 55% in size
Procedure, shortened: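 Compound-exposed HCT-116 (p53RE-bla) cells, 4,000 per well, were kept 16 h at 37 C following a 5 h preincubation. Cell number was estimated from total ATP by CellTiter-Glo luminescence read after 30 min at room temperature.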

[21] = target: Furin (Homo sapiens) (UniProt P09958); assay: Furin counterscreen qHTS for Zika virus inhibitors (AID 1347149);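 further: purified recombinant full-length human furin enzyme at 5 nM; fluorescence gain from furin cutting a BOC-RVRR-AMC peptide substrate over 15 min; top concentration of the series differs between compounds; plate controls were no-inhibitor control for no effect and no-enzyme control for full effect; nearly all actives have a fitted effect of over 70% in size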
Sequence of Furin (Homo sapiens) (P09958 whole entry, looked up): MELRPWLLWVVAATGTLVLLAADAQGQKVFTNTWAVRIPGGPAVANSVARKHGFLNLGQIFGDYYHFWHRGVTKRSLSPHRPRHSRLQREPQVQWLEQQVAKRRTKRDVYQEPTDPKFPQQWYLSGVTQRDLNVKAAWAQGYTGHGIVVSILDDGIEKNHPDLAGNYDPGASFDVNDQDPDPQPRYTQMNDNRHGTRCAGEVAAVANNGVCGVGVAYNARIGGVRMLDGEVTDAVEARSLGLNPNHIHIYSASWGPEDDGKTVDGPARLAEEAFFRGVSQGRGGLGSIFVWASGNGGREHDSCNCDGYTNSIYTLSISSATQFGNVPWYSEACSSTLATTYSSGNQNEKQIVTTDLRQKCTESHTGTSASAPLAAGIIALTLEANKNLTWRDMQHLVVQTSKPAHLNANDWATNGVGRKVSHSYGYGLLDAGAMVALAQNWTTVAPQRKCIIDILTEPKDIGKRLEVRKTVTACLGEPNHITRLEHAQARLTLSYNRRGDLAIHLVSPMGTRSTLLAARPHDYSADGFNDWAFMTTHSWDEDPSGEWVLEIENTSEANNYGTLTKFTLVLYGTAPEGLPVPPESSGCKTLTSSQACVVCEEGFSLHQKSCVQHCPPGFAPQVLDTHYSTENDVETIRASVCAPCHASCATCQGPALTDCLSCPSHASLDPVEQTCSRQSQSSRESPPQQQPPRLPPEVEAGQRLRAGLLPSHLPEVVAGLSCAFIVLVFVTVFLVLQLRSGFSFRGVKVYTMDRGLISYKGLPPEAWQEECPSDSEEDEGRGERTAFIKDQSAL
Procedure, shortened: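 Fluorogenic cleavage of BOC-RVRR-AMC (2 microM final, Km ~15 µM) was monitored (ex 340, em 450 nm) at 37C after 15 min RT preincubation of 5 nM furin with compounds in HEPES pH 7.0 buffer with CaCl2 and Triton X-100. Percent inhibition was fitted to a 4-parameter Hill curve.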

[22] = Vero cells viability qHTS for Zika virus inhibitors (AID 1347167); further: on the % scale 0 is the no-effect control and ±100 the full control effect
Procedure, shortened: (§2)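 Cells seeded at 2.5 x 10^5 cells/mL in DMEM with 4% FBS and attached overnight at 37 degrees C, then exposed to compound for 24 to 48 hours. Viability read as ATP content by CellTiter Glo luminescence.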

[23] = HepG2 cells viability qHTS for Zika virus inhibitors (AID 1347168); further: on the % scale 0 is the no-effect control and ±100 the full control effect
Procedure, shortened: as §2

[24] = Tertiary RLuc qRT-PCR qHTS assay for Zika virus inhibitors (AID 1347169); further: top concentration of the series differs between compounds; on the % scale 0 is the no-effect control and ±100 the full control effect; nearly all actives have a fitted effect of over 55% in size
Procedure, shortened: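 Inhibition of ZIKV-RLuc replication in Vero cells, read as Renilla luminescence 1-1.5 hrs after live-cell substrate addition, following 48-72 hrs infection at MOI 1-2 in presence of compound.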

[25] = target: Nuclear receptor subfamily 1 group I member 2 (Rattus norvegicus) (UniProt Q9R1A7); assay: qHTS assay for small molecule activators of the rat pregnane X receptor (rPXR) signaling pathway (AID 651751; call rule not given here; further: 0% is about no effect); conditions: rPXR reporter cells, luciferase (One-Glo), 24 h
Sequence of Nuclear receptor subfamily 1 group I member 2 (Rattus norvegicus) (Q9R1A7 whole entry, looked up): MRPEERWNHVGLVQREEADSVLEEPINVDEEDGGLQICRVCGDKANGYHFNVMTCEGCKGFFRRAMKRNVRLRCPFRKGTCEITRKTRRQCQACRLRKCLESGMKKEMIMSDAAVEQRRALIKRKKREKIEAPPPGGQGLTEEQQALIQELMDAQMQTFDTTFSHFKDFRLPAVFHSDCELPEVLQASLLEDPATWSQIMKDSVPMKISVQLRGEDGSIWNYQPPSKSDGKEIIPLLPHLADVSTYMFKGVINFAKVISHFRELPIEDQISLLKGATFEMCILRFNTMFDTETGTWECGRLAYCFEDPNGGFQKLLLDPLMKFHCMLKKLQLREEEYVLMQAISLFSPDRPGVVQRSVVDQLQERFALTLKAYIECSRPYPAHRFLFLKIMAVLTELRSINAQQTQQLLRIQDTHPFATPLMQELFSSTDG

OC[C@H]1O[C@@H](n2cnc3cc(Cl)c(Cl)cc32)[C@H](O)[C@H]1O
inactive: Potency [1]

CCCCC/C=C\C/C=C\CCCCCCCC(=O)NCCO
inactive: activity change, negative = inhibition [1] 7.86% [at 6.83 µM]

NCCc1ccccn1
inactive: Potency [1]

C=CCN1CCC2(C)c3cc(O)ccc3CC1[C@@H]2C (stereo partly drawn)
inactive: Potency [1]

CC(C)OC(=O)Nc1ccccc1
-6.41%: max response [11]
inactive: Potency [2] | Potency [3] | outcome [4] | Potency [5] | outcome [6] | Potency [7] | outcome [9] | Potency [10] | max response [12] -6.43% | Potency [13] | activation [14] -1.81% | activation [15] 0.27% | activation [16] 12.4% | max response [17] -0.246% | max response [18] -3.27% | max response [19] -1.53% | outcome [20] | Potency [21] | Potency [22] | Potency [23] | Potency [24] | max response [25] 10.9%
-15.4%: max response [8]
